# Shown are actives, neighbours in structure and some others; about 0.47% of the full set was active somewhere.
# UDG counter = counter-screen for AID inhibitors: uracil-DNA glycosylase inhibition; FRET deamination/UDG coupled assay, UDG read, 4 h; actives 0.14% (n = 91,000); AID 1347430; Potency, µM (highest dose often 115 µM), usual class: inhibitors; note: nearly all actives have a fitted effect of over 65% in size
# AID inh = blocks human AID cytidine deaminase activity; Potency, µM (highest dose often 115 µM), most hits filed as inhibitors; AID deamination FRET fluorescence, UDG-coupled, 4 h; actives 0.32% (n = 91,000); Q9GZX7; AID 1347428; note: nearly all actives have a fitted effect of over 25% in size
# Target sequence (Q9GZX7 whole entry, looked up): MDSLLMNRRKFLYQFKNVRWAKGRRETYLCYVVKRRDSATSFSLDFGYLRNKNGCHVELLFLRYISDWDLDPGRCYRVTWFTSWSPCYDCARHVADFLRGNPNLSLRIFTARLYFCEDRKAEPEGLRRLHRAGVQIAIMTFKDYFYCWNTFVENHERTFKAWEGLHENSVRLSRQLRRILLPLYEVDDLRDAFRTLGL
# Numbers stand for hits; . = inactive. Calls come from the whole dose curve; as a rule, active = well fitted curve in the direction sought with a large enough effect; inconclusive = small, poorly fitted or top-dose-only effect, or another doubt; inactive = no such curve, though single readings can be large; an effect the other way counts as inactive or inconclusive.
SMILES,UDG counter,AID inh
COC(=O)c1ccc(CBr)cc1,.,.
CCCCC/C=C\C/C=C\C/C=C\C/C=C\CCCC(=O)NCC(=O)O,.,79.4µM
C[N+](C)(C)CC1CCC1,.,.
CN(N=O)c1cc(O)ccc1O,.,28.2µM
COc1ccc2c(c[n+](C)c3c4cc5c(cc4ccc23)OCO5)c1OC,.,39.8µM
Cc1cc(C)nc(SC(Cl)(Cl)Cl)n1,.,.
COc1ccc(CNCCc2cccc(F)c2)cc1,.,.
CC(C)NC(=O)NC(=O)CCl,.,.
O=C(Cc1n[nH]c(=O)c2ccccc12)N1CCN(CC(F)(F)F)CC1,.,.

# From PubChem BioAssay
